These entries were drawn from the full list.
aSyn UTR act: Activators working through SNCA 5'UTR binding (MLPCN) | 7.1% of 300,000 active | alpha-synuclein 5'UTR reporter, activators screen | activity score, % (tested at 7.5 µM), hits read low; in the data active = activity score below about -60%
The depositor's hits bear a star.

SMILES | aSyn UTR act
CCCCCn1c(=O)c(C(=O)Nc2ccccc2C)c(O)c2ccccc21 | -82.7*
O=C(Nc1ccccc1)c1cccn(Cc2ccccc2)c1=O | -96.1*
Cc1ccc2cc(C=C(C#N)C#N)c(Cl)nc2c1 | -78.8*
O=C(c1cc(-c2ccccc2)on1)N1CCC2(CC1)OCCO2 | -112.6*
Nc1c2c(nc3sc4c(c13)CCCC4)CCCC2 | -117.6*
CCn1c(C)c(C(=O)Nc2ccc(OC)cc2)c2cc(OC)ccc21 | -86.1*
Cc1cc(NC(=O)CCl)no1 | -98.7*
CC1Oc2cc3c(-c4c(O)cc(O)c5c(O)c6c(cc45)OC(C)C(C)C6=O)c(O)cc(O)c3c(O)c2C(=O)C1C (stereo not given) | 87.0
C#CCOc1cc(C2C3=C(COC3=O)Nc3cc4c(cc32)OCO4)ccc1OC (stereo not given) | 77.8
CCCCCCCSc1cc(OC)c(CCN(C)C)cc1OC | 57.7
CC/C(=N\N1CCCCC1)c1c(O)[nH]c(=O)[nH]c1=O | 59.2
CN1C(=O)C(=Cc2ccc(OCCN(C)c3ccccn3)cc2)C(=O)N(C)C1=O | -82.1*
CC(=O)Nc1ccccc1C(=O)OCc1cccc(F)c1 | -84.9*
Cc1c(OC(=O)N(C)C)ccc2c1O/C(=C\c1ccco1)C2=O | -133.7*
CN(C)c1ccc(C(=O)c2ccc(N(C)C)cc2)cc1 | -108.0*
O=c1c2ccccc2[nH]c(=S)n1-c1ccc2c(c1)OCCO2 | -105.4*
CN(C)c1ccc2c(c1)N=C(c1ccco1)OP2(=S)N1CCOCC1 (stereo not given) | -129.7*
CNC(=O)Oc1cccc(-c2cn3cc(Cl)ccc3n2)c1 | 60.8
Cc1ccc(-c2nc(N(C)C3CCN(C)CC3)c3ccccc3n2)cc1 | -92.7*
C=CCN=C(SCC(=O)c1ccc(Cl)cc1)c1c(O)n(C)c(=O)n(C)c1=O | -71.3*
Nc1c2c(nc3sc4c(c13)CCCC4)CCCCC2 | -169.8*
Nc1ccccc1C(=O)OCC(=O)c1ccc2c(c1)OCCO2 | -63.7*
CC12CC[C@H]3[C@@H](CCC4(O)C[C@H](O)CCC34/C=N/NC(=O)c3ccccc3[N+](=O)[O-])C1(O)CCC2C1=CC(=O)OC1 (stereo not given in full) | 117.3
CN(C)c1ccc(/C=C/C=C2/C(=O)NC(=O)N(c3ccccc3)C2=O)cc1 | -96.5*
CC(=O)O[C@@]12CO[C@@H]1C[C@H](O)[C@@]1(C)C(=O)[C@H](O)C3=C(C)[C@@H](OC(=O)[C@H](O)[C@@H](NC(=O)c4ccccc4)c4ccccc4)C[C@@](O)([C@@H](OC(=O)c4ccccc4)C12)C3(C)C (stereo not given in full) | 114.0
SMILES | aSyn UTR act
COc1cccc(C2=NOC(C(=O)N3CCC4(CC3)OCCO4)C2)c1 (stereo not given) | -105.4*
CC1(C)C[C@H]2C=C(C=O)[C@]3(C=O)C[C@]3(C)[C@H]2C1 | 116.9
CCCCc1nc2ccccc2c(=O)n1-c1ccccc1[N+](=O)[O-] | -73.2*
COc1cc2c(c(OC)c1OC)-c1ccc(O)c(=O)cc1C(NC(C)=O)CC2 (stereo not given) | 90.3
NC(=O)c1cn(C2OC(CO)C(O)C2O)c2ncnc(N)c12 (stereo not given) | 105.8
C[C@H]1CCC/C=C/C2C[C@H](O)CC2[C@H](O)/C=C/C(=O)O1 (stereo not given in full) | 100.0
COc1ccc(/C=C/C2=CCN(C)CC2)cc1 | -78.7*
CC1CCC/C=C/C2CC(O)CC2C(O)/C=C/C(=O)O1 (stereo not given) | 132.8
O=C(c1ccccc1)C(CN1CCCC1)c1ccccc1 (stereo not given) | -77.4*
CCCCCn1c(=O)c(C(=O)Nc2cnccn2)c(O)c2ccccc21 | 98.1
c1ccc(-c2nc(N3CCOCC3)s[n+]2-c2ccccc2)cc1 | -74.8*
Cc1cc(OCCN2CC2)c2ccccc2n1 | -72.8*
FC(F)(F)c1ccc(NC2=NCCCS2)cc1 | -68.7*
CCc1ccc(-c2nn(Cc3ccccc3)cc2C=O)cc1 | -140.0*
Cc1ccc(N2C(=O)NC(=O)/C(=C\C=C\c3ccco3)C2=O)cc1 | -92.5*
C=C1C(=O)O[C@H]2C[C@@H](C)[C@@H]3C=CC(=O)[C@@]3(C)C[C@H]12 | -151.1*
O=C(C1CC(c2ccc(Cl)c(Cl)c2)=NO1)N1CCC2(CC1)OCCO2 (stereo not given) | -130.9*
O=C(Nc1ccc(Cl)c(Cl)c1)c1ccco1 | -170.5*
O=C1NC(=O)N(c2ccccc2)C(=O)/C1=C/C=C/c1ccco1 | -135.8*
O=Cc1cn(Cc2cccc(F)c2)c2ccccc12 | 52.4
O=C(Nc1ccc(OC(=O)N2CCCCC2)cc1)N1CCOCC1 | 88.9
CC(=O)O[C@@H]1/C=C/[C@](C)(O)C[C@@H](C)C/C=C/[C@H]2[C@H](O)C(C)=C(C)[C@H]3[C@H](Cc4ccccc4)NC(=O)[C@@]123 | 116.7
C[N+]1=C(/C=C/Nc2ccccc2)C(C)(C)c2ccccc21 | -93.1*
O=C1C(=O)c2ccccc2-c2ccccc21 | 118.9
CC1CCC(C(C)C)C(OC(=O)Cn2c(COc3ccccc3)[n+](C)c3ccccc32)C1 (stereo not given) | 66.5
SMILES | aSyn UTR act
CN(C)C(Cc1ccccc1)C(=O)c1c[nH]c2ccccc12 (stereo not given) | -64.4*
CC(=O)O[C@H]1C(=O)[C@@]2(C)C([C@H](OC(=O)c3ccccc3)[C@]3(O)C[C@H](OC(=O)[C@H](O)[C@@H](NC(=O)Cc4ccccc4)c4ccccc4)C(C)=C1C3(C)C)[C@]1(OC(C)=O)CO[C@@H]1C[C@@H]2O (stereo not given in full) | 93.4
CC1(C)CN=C(NCc2ccccc2Cl)S1 | -91.9*
O=C(C1CC(c2ccc(F)cc2)=NO1)N1CCC2(CC1)OCCO2 (stereo not given) | -127.2*
C=C1C(=O)O[C@@H]2C[C@@H](C)[C@@H]3C=CC(=O)[C@@]3(C)[C@@H](OC(=O)CC(=O)O[C@H]3[C@@H]4C(=C)C(=O)O[C@@H]4C[C@@H](C)[C@@H]4C=CC(=O)[C@]43C)[C@H]12 | 116.1
C[C@H]1CCC[C@@H](O)CCC/C=C/c2cc(O)cc(O)c2C(=O)O1 | -170.2*
O=C(c1ccc2c(c1)ncn2C1CCCCC1)N1CCC2(CC1)OCCO2 | -171.1*
O=c1[nH]c(=S)n(C2CC2)c(O)c1C=Nc1ccc2c(c1)OCO2 | -141.4*
Cc1nc2cc(-c3ccccc3)nn2c(C)c1CCC(=O)N1CCC2(CC1)OCCO2 | 79.3
CC(C)(C)c1ccc(C(=O)C2CCCN(C3CCC3)C2)cc1 (stereo not given) | -72.2*
COc1ccccc1CN1CCCC(C(=O)c2ccccc2SC)C1 (stereo not given) | 52.1
CN1CCN(c2ccc3c(c2)S(=O)(=O)c2ccccc2C3=O)CC1 | -111.8*
CC(C)(C)c1ccc(C(=O)C2CCCN(Cc3ccon3)C2)cc1 (stereo not given) | -123.7*
Cc1cccc(N2C(=O)NC(=O)/C(=C\C=C\c3ccco3)C2=O)c1 | -130.6*
CCCCCn1c(=O)c(C(=O)Nc2ccccc2S(N)(=O)=O)c(O)c2ccccc21 | 68.8
O=C1NC(=O)C(CCc2ccncc2)(Cc2cccc(Cl)c2Cl)C(=O)N1c1ccc(Br)cc1 (stereo not given) | 57.6
CCC(C)/C=C(C)/C=C/C1=CC2=C(Cl)C(=O)C(C)(OC(C)=O)C(=O)C2=CO1 (stereo not given) | -96.3*

Source: PubChem
